Experimental data reported in PubChem BioAssay (NCATS).
Where “and” joins values, the source holds several entries; their conditions need not be identical. Equal entries are not always repeated. Results filed as inconclusive are left out. Calls of active or inactive are those of the source. Unless noted, calls follow the shape of the dose curve; as a rule, active = well fitted inhibition curve with a large enough effect; inconclusive = small, poorly fitted or top-dose-only effect; inactive = no such curve, though single readings can be large or run the other way.

Biological target: Cytochrome P450 2C19 (Homo sapiens) (UniProt P33261)
Sequence (P33261 whole entry, looked up): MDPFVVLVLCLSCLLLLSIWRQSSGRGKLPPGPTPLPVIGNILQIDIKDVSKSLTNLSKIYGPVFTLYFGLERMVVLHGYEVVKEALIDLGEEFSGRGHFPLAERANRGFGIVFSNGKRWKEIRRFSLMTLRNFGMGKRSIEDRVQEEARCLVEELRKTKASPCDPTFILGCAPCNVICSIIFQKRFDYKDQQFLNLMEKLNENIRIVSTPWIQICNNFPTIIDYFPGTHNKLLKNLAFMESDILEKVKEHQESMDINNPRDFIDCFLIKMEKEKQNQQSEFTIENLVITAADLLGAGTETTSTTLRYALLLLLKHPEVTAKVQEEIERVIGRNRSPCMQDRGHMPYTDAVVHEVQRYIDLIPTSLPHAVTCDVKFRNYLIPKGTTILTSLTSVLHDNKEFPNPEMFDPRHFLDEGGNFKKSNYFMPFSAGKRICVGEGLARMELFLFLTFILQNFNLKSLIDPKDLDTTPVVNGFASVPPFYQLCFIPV
Experiment: qHTS Assay for Inhibitors and Substrates of Cytochrome P450 2C19 (AID 899); also: % is scaled to controls: 0 for no effect and ±100 for the full control effect; nearly all actives have a fitted effect of over 60% in size
Conditions: recombinant CYP2C19, luciferin-H EGE luminescence; series mostly up to 11.4 µM; activity, negative = inhibition: at the top concentration
In short: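 NADPH-dependent conversion of Luciferin-H EGE (10uM, at KM) by 5nM enzyme in 50mM KPO4, 60 min at 37C following 10 min compound preincubation. Stopped with luciferin detection buffer; luminescence read after 20 min.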

activity, negative = inhibition, inactive:
CCOC(=O)CCN1C(=O)[C@H]2[C@@H]3[C@H](O)[C@H](O)CC(=O)[C@H]3CC[C@H]2C1=O 60.3%
C[C@@H](c1ccccc1)N1C(=O)[C@H]2[C@@H]3[C@H](O)C=CC(=O)[C@H]3CC[C@H]2C1=O 22.4%
CC(C)(C)N1C(=O)[C@H]2[C@@H]3[C@H](O)[C@H](O)CC(=O)[C@H]3CC[C@H]2C1=O 53%

Test system: not listed separately
Experiment: qHTS Assay for Identification of Small Molecule Agonists for Hypoxia Response Element Signaling Pathway (AID 914; active = well fitted activation curve with a large enough effect in the signal ratio, with a control signal flat, not every such curve was filed as active; the % refers to the signal ratio; also: % of control where 0% means no effect)
Conditions: ME-180 (cervical carcinoma) HRE-bla reporter, beta-lactamase ratio, CoCl2, 17 h; stronger effect = higher value
In short: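 HRE-bla ME-180 cells with beta-lactamase reporter under hypoxia response element, compounds with EC50 CoCl2 for 17 hours at 37 C. CCF4 substrate, 460nm/530nm emission ratio gave %Activity; AC50 from titration series.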

activation, inactive:
CCOC(=O)CCN1C(=O)[C@H]2[C@@H]3[C@H](O)[C@H](O)CC(=O)[C@H]3CC[C@H]2C1=O 2.87%
COc1ccc(-c2ccc3c(n2)CCCN3C[C@H](O)CN2CCCc3nc(-c4ccc(Br)cc4)ccc32)cc1 17.4% and 18.3%
COC(=O)C/C=C\[C@@H](C)[C@@H](/C=N\O[C@@H](C)CN1CCCc2nc(C)c(C)cc21)NS(=O)(=O)c1ccc(C)cc1 4.52%
COc1ccc(COC(=O)N/N=C2/C[C@@H](O)[C@@H](O)[C@@H]3[C@@H]4C(=O)N(c5cccc(Oc6ccccc6)c5)C(=O)[C@H]4CC[C@@H]23)cc1 -7.26%
C/C(CCC(=O)OC[C@@H]1O[C@H](C#Cc2ccccc2)C=C[C@@H]1Oc1ccc(C)cc1)=N/OC[C@@H](C)[C@H](OCc1ccccc1)C(C)C 14.9%
C/C(CCN1CCc2nc(-c3ccccc3)c(-c3ccccc3)cc2C1)=N\O[C@@H](C)CN1CCCc2nc(C)c(C)cc21 24.9%
CC(C)C(=O)N[C@@H]1CCCN1C(=O)/C=C\c1ccccc1 12.7%
CCc1cc2c(nc1CC)CCN(CC/C(C)=N/OC[C@@H](O)[C@@H]1O[C@@H]3OC(C)(C)O[C@@H]3[C@H]1O)C2 -8.78%
C/C(CCN1CCCCc2nc(C)c(C)cc21)=N\OC[C@@H](C)[C@H](OCc1ccccc1)C(C)C 5.09%
C#CCCCO/N=C1/C[C@@H](O)[C@@H](O)[C@@H]2[C@@H]3C(=O)N(C4CCCCC4)C(=O)[C@H]3CC[C@H]12 7.1%
